# TrxR1 substrate – is turned over as a substrate by rat TrxR1; hit rate 0.01% among 390,000; purified TrxR1 substrate turnover, NADPH consumption readout; O89049; Potency, µM (doses to about 114 µM), without a hit: top-dose activity change, negative = substrate turnover; further: potency means the concentration at half of the fitted maximal effect; on the % scale 0 is the no-effect control and ±100 the full control effect; nearly all actives have a fitted effect of over 50% in size
# Target sequence (O89049 whole entry, looked up): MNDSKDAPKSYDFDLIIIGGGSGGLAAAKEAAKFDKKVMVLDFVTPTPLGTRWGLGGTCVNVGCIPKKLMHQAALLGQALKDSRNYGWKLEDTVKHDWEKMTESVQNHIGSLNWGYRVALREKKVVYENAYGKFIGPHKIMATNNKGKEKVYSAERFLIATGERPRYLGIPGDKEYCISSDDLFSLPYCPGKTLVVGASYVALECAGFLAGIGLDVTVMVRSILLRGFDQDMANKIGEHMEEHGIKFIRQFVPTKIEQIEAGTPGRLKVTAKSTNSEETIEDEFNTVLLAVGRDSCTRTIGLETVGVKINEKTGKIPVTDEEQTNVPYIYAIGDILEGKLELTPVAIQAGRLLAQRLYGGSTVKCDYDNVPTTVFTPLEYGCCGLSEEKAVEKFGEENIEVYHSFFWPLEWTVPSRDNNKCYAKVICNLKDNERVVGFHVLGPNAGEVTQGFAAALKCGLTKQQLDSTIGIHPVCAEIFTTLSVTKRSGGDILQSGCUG
#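 Rat TrxR1, dispensed at 90 nM, was prereduced with 400 uM NADPH (final) for 5 min at ~22 deg C, then incubated with compound 15 min before 400 uM selenite. A first-read NADPH fluorescence drop versus no-compound background flagged substrates.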
# LDHA block – inhibitors of human lactate dehydrogenase A. P00338. hit rate 0.15% among 480,000. activity change, % (values are at about 110 or 230 µM). purified LDHA, NADH/diaphorase-resazurin fluorescence; hits give low values; in the data active means activity change below about -30%; inconclusive means mostly about -25% to -30%;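 further: plate controls were DMSO wells for no effect and wells without enzyme for full effect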
#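 Human LDH5 (2 nM) was incubated with 0.06 mM NADH and 0.2 mM pyruvate for 5 min at room temperature in Tris pH 7.4. Remaining NADH was coupled through diaphorase/resazurin, and resorufin fluorescence was read at 0 and 20 min.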
# GLS inh – glutaminase GLS (human) inhibition; O94925; GLS enzymatic activity, qHTS titration; Potency, µM (top dose mostly 45.5 µM), inactives show at the highest dose activity change, negative = inhibition, hits mostly inhibitors; hit rate 0.21% among 410,000; further: potency means the concentration at half of the fitted maximal effect; on the % scale 0 is the no-effect control and ±100 the full control effect
#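 Enzyme dispensed in phosphate buffer (45 mM, pH 8.2, 0.02% Tween-20), compounds pinned in, then 1 mM L-glutamine solution and the glutamate oxidase–HRP–Amplex Red mix added; fluorescence read immediately and again after 30 min at room temperature.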
# PKM2 activator – activators of human pyruvate kinase M2; Potency, µM (series often up to 57.5 µM), inactives show at the highest dose activation, usual class: activators; P14618; purified PKM2, Kinase-Glo ATP luminescence, activation; response scale: 0% is enzyme alone, no compound; hit rate 0.34% among 260,000; further: potency means the concentration at half of the fitted maximal effect; on the % scale 0 is the no-effect control and ±100 the full control effect; nearly all actives have a fitted effect of over 55% in size
#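 ATP formation by purified human PK-M2, quantified via coupled luciferase luminescence after 1 h at room temperature with 0.1 mM ADP and 0.5 mM PEP final.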
# IDH1 R132H inh – inhibitors of human mutant IDH1 R132H; O75874; IDH1-R132H enzyme, NADPH consumption, diaphorase/resazurin fluorescence; Potency, µM (top dose mostly 76.6 µM), inactives show at the top dose activity change, negative = inhibition, usual class: inhibitors; hit rate 0.093% among 390,000; further: potency means the concentration at half of the fitted maximal effect; on the % scale 0 is the no-effect control and ±100 the full control effect; nearly all actives have a fitted effect of over 65% in size
#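 IDH1-R132H (0.5 ug/mL) preincubated 30 min with compound, then NADPH (0.016 mM) and alpha-KG (2 mM) added; 80 min at RT, pH 7.5. Remaining NADPH coupled via diaphorase/resazurin to fluorescence (540/590 nm); concentration-response curves normalized to no-enzyme control.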
# TrxR1 inh – inhibitors of rat thioredoxin reductase 1; O89049; recombinant rTrxR1, NADPH fluorescence consumption, selenite substrate; Potency, µM (doses to about 114 µM), inactives show top-dose activity change, negative = inhibition, usual class: inhibitors; hit rate 1% among 390,000; AID 588453; further: potency means the concentration at half of the fitted maximal effect; on the % scale 0 is the no-effect control and ±100 the full control effect; nearly all actives have a fitted effect of over 65% in size
#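 Rat TrxR1 (90 nM in the dispensed reagent) was pre-reduced with 400 uM NADPH for 5 min at room temperature, then incubated with compound for 15 min. After 400 uM selenite was added, NADPH fluorescence (Ex 340/Em 450 nm) was followed for 8 min.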
# IDH1 autofl – autofluorescence interference, mutant IDH1 hit counter-screen; Resorufin detection reagent fluorescence interference, cell-free; inhibition of signal, % at 51.2 µM; 750 tested, under 10 active; shares compounds with IDH1 R132H inh;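 further: 0% = wells with normal resorufin and full inhibition = wells lacking resorufin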
# IDH1 WT – inhibits human wild-type IDH1, mutant selectivity check. shares compounds with IDH1 R132H inh. WT IDH1 enzyme, NADPH diaphorase/resazurin fluorescence. Potency, µM (top dose mostly 115 µM), for the others: at the top dose activity change, negative = inhibition, usual class: inhibitors. hit rate 9% among 750;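 further: potency means the concentration at half of the fitted maximal effect; 0% = full WT IDH1 enzyme control and full inhibition = no enzyme wells; nearly all actives have a fitted effect of over 55% in size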
# mIDH1 confirm – mutant IDH1 (human) inhibition, confirmed; hit rate 83% among 750; shares compounds with IDH1 R132H inh; IDH1 R132H enzyme, NADPH diaphorase/resazurin fluorescence; AID 624002; Potency, µM (series often up to 76.6 µM), inactives show top-dose activity change, negative = inhibition, most hits filed as inhibitors; further: potency means the concentration at half of the fitted maximal effect; nearly all actives have a fitted effect of over 50% in size
# An asterisk follows results filed as active; ? = inconclusive; / = not tested or not shown; [ ] = another dose, or the depositor's remark. An excerpt weighted towards active compounds, which were near 1.4% of everything screened. Unless noted, the call rests on the fitted dose curve; in most records, active means well fitted curve in the direction sought with a large enough effect; inconclusive means small, poorly fitted or top-dose-only effect, or another doubt; inactive means no such curve, though single readings can be large; an effect the other way counts as inactive or inconclusive.
SMILES,TrxR1 substrate,LDHA block,GLS inh,PKM2 activator,IDH1 R132H inh,TrxR1 inh,IDH1 autofl,IDH1 WT,mIDH1 confirm
COc1ccc(N(C(=O)c2ccco2)C(C(=O)NC2CCCCC2)c2ccccc2)cc1 (stereo not given),-10%[57.1 µM],-2,-4%,/,?,3%[57.1 µM],-10,-20%,20µM*
Cc1ccc(CONC(=O)c2cccc([N+](=O)[O-])c2)cc1,-6%,-8,0%,/,2%,-8%,/,/,/
CCCn1c(=N)c(S(=O)(=O)c2ccccc2)cc2c(=O)n3ccccc3nc21,52%[57.1 µM],-5,-14%,2%,40µM*,83%,4,7%,20µM*
CN(C)C(=O)c1ccc(NC(=O)c2ccc(C#N)cc2)cc1,/,4,/,/,/,/,/,/,/
CC(=O)N=c1sccn1CC(O)c1ccc(Br)cc1 (stereo not given),12%[0.0914 µM],-12,5%,-2%,-6%,7%[57.1 µM],/,/,/
Cc1ccccc1C(C(=O)NCc1ccco1)N(CC1CCCO1)C(=O)Cn1nnc2ccccc21 (stereo not given),6%[57.1 µM],-2,7%,-11%,?,0%[57.1 µM],-1,1%,40µM*
Cc1cccc(Oc2coc3cc(OCC(=O)OC4CCCCC4)ccc3c2=O)c1,/,1,/,/,/,/,/,/,/
CCOCCCN1C(=O)c2[nH]nc(-c3ccccc3O)c2C1c1ccc(CC)cc1 (stereo not given),-8%,3,24%,/,?,14%,-2,-7%,?
CC(C)=CCc1c(O)cc(O)c2c(=O)c3c(CC=C(C)C)c(O)ccc3oc12,-4%,-21,16%,/,45µM*,16%,4,6%,40µM*
CCc1ccc(CNC(=O)CN2C(=O)c3cccnc3Oc3ccc(Cl)cc32)cc1,-3%,-33*,6%,/,?,11%,-4,1%,-11%
O=C(NC1CCCCC1)C(c1ccccc1F)N(Cc1ccco1)C(=O)Cn1nnc2ccccc21 (stereo not given),-4%,-3,-7%,0%,?,-10%,1,9%,11µM*
Cc1ccc2nc(N(CCN3CCOCC3)C(=O)CCS(=O)(=O)c3ccccc3)sc2c1,1%,-7,2%,/,0%,-28%,/,/,/
Brc1cccc(OCCN2CCOCC2)c1,-1%,-21,0%,2%,10%,20%,/,/,/
Cc1cc(C#N)c(C)c(SCc2[nH]nc3c2C(c2ccccc2)C(C#N)=C(N)O3)n1 (stereo not given),1%,0,/,-12%,?,?,3,?,35µM*
COc1ccc(N(C(=O)c2cnccn2)C(C(=O)NC2CCCCC2)c2ccccc2)cc1 (stereo not given),-5%,1,1%,0%,?,-1%,-8,3%,35µM*
Cc1ccc(C(C(=O)NC2CCCCC2)N(Cc2ccco2)C(=O)Cn2cnc3ccccc32)cc1 (stereo not given),-9%,-3,-2%,4%,29µM*,?,-5,-2%,13µM*
CNC(=O)NC(=O)COc1ccc(C(=O)c2ccc(F)cc2)cc1,/,-4,/,/,/,/,/,/,/
Cc1ccc(-c2nn3c(-c4ccccc4C)nnc3c3ccccc23)cc1,19%,-4,1%,/,40µM*,30%,1,-2%,22µM*
COc1ccc(N(C(=O)c2ccco2)C(C(=O)NC2CCCC2)c2ccccc2)cc1 (stereo not given),-7%,-4,-7%,/,?,2%,0,11%,40µM*
CCOc1ccccc1N(C(=O)c1snc(C(N)=O)c1N)C(C(=O)NC1CCCC1)c1cccs1 (stereo not given),8%[57.1 µM],-2,-6%,/,?,15%[57.1 µM],4,4%,?
CC1(C)Oc2ccc3ccc(=O)oc3c2/C(=C/Nc2ccccn2)C1=O,-1%[57.1 µM],-6,-1%,14%,29µM*,2%[57.1 µM],-7,39%,11µM*

# Screening results: PubChem, National Center for Advancing Translational Sciences (NCATS)
